Reference: PubChem BioAssay (Tox21)
Inconclusive results are not listed. The source made the active and inactive calls. Unless noted, the call rests on the fitted dose curve; in most records, active means well fitted curve in the direction sought with a large enough effect in the repeat runs; inconclusive means weak or mixed curves; inactive means no such curve, though single readings can be large; an effect the other way counts as inactive or inconclusive.

Assays:
[1] = qHTS assay to identify small molecule agonists of the estrogen receptor alpha (ER-alpha) signaling pathway in the presence of an antagonist - cell viability counter screen (AID 1259386);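 further: series mostly up to about 92 µM; cells exposed to compounds for 22 h at 37 °C before the viability read; nearly all actives have a fitted effect of over 30% in size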
Summary of the method: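 ICI-182,780 at 10.0nM final accompanies the compound titration (15 concentrations, 22hr, 37C) on VM7Luc4E2 cells. The CellTiter-Fluor fluorescence readout runs in the same wells as the luciferase assay.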

[2] = biological target: Progesterone receptor (Homo sapiens) (UniProt P06401); test: qHTS assay to identify small molecule agonists of the progesterone receptor (PR) signaling pathway (AID 1346784; calls by dose curve; further: nearly all actives have a fitted effect of over 30% in size)
Progesterone receptor (Homo sapiens), sequence (P06401 whole entry, looked up): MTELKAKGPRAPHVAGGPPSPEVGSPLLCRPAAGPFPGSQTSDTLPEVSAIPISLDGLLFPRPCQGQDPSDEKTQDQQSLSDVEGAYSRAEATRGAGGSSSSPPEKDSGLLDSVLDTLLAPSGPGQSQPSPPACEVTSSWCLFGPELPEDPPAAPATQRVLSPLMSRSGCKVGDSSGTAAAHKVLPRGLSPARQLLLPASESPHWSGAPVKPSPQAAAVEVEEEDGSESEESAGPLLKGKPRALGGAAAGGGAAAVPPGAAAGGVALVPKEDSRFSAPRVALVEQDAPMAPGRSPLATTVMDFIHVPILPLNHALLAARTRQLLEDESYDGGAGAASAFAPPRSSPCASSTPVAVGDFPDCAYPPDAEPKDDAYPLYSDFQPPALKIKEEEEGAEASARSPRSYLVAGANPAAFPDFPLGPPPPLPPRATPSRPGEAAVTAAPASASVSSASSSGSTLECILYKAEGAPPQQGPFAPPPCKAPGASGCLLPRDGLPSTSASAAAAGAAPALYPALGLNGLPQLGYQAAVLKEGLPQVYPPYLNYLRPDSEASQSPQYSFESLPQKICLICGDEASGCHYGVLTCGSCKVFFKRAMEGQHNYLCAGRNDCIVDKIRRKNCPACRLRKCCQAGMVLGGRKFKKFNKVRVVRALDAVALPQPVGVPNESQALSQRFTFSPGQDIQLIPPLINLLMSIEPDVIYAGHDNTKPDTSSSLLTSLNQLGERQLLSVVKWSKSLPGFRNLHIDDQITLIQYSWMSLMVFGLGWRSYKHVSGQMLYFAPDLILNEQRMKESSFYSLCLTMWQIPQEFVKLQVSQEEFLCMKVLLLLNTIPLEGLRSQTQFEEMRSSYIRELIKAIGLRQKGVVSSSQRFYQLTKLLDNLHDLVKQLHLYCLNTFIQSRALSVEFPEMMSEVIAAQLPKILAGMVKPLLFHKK
Summary of the method: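 Fluorescence from LiveBLAzer B/G FRET substrate cleavage (2 hr, RT) reported PR activation in PR-UAS-bla HEK 293T cells treated 16 hr at 37C/5% CO2 with compounds; medium contained 2% charcoal-stripped FBS.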

[3] = biological target: Progesterone receptor (Homo sapiens) (UniProt P06401); test: qHTS assay to identify small molecule antagonists of the progesterone receptor (PR) signaling pathway (AID 1346795; active means well fitted inhibition curve with a large enough effect in the signal ratio in the repeat runs, not every such curve was filed as active; the % refers to the signal ratio; further: potency means the concentration at half of the fitted maximal effect)
Summary of the method: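 Fluorescence intensity measured 2 hr after adding beta-lactamase FRET substrate to PR-UAS-bla HEK293T cells that had been co-treated 16 hr with compound and 1 nM R5020 (final concentration) in 2% charcoal-stripped FBS.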

[4] = qHTS assay to identify small molecule antagonists of the progesterone receptor (PR) signaling pathway - cell viability counter screen (AID 1346798); further: series mostly up to about 92 µM; nearly all actives have a fitted effect of over 50% in size
Summary of the method: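 CellTiter-Glo luminescence; PR-UAS-bla HEK293T, 3,000 cells/well; compound + R5020, 16 hr, 37C/5% CO2; 30 min RT before read.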

[5] = qHTS assay to identify small molecule agonists of the progesterone receptor (PR) signaling pathway - cell viability counter screen (AID 1346799; calls by dose curve; further: nearly all actives have a fitted effect of over 45% in size)
Summary of the method: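 In parallel with the beta-lactamase readout, cytotoxicity toward PR-UAS-bla HEK293T cells was measured by CellTiter-Glo luminescence following 16 hr compound incubation in 2% charcoal-stripped FBS medium.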

[6] = qHTS assay to identify small molecule antagonists of the TGF-beta/Smad signaling pathway - cell viability counter screen (AID 1346824); further: nearly all actives have a fitted effect of over 50% in size
Summary of the method: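 SBE-bla HEK 293T cells, incubated overnight, then compound plus 0.25 ng/mL TGF-beta1 (stock added) for 5 hr at 37 C. Viability was read in the same wells by CellTiter-Glo luminescence after 30 min at room temperature.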

[7] = qHTS assay to identify small molecule agonists of the TGF-beta/Smad signaling pathway - cell viability counter screen (AID 1346829); further: top concentration of the series differs between compounds; nearly all actives have a fitted effect of over 45% in size
Summary of the method: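 Tox21 qHTS format: SBE-bla HEK 293T cells treated with DMSO-dissolved compounds for 5 hr; CellTiter-Glo luminescence after 30 min at room temperature.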

[8] = qHTS assay to identify small molecule agonists of the TGF-beta/Smad signaling pathway (AID 1346859; active means well fitted activation curve with a large enough effect in the signal ratio in the repeat runs, not every such curve was filed as active; the % refers to the signal ratio; further: series mostly up to about 77 µM)
Summary of the method: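 After overnight seeding, SBE-bla HEK 293T cells are dosed with compounds in DMSO and kept 5 hr at 37 C, 5% CO2. LiveBLAzer-type FRET substrate is then applied for 2 hr at room temperature.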

[9] = biological target: Thyrotropin-releasing hormone receptor (Homo sapiens) (UniProt P34981); test: qHTS assay to identify small molecule antagonists of the thyrotropin-releasing hormone receptor (TRHR) signaling pathway (AID 1346877; active means well fitted inhibition curve with a large enough effect in the repeat runs, not every such curve was filed as active; further: series mostly up to about 51 µM)
Thyrotropin-releasing hormone receptor (Homo sapiens), sequence (P34981 whole entry, looked up): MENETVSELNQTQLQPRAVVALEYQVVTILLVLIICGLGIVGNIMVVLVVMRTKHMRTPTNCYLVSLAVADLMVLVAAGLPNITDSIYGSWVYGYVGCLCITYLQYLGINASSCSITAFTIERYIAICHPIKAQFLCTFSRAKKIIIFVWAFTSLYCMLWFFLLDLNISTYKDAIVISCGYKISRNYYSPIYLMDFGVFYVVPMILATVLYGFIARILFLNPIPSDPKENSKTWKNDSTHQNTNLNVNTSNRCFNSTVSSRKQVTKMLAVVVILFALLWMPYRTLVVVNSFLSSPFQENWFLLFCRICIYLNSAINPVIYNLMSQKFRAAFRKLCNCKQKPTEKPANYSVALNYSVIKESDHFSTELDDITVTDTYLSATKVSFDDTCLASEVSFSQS
Summary of the method: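 Screening used HEK293 cells engineered with TRHR, with a brief 5 min room-temperature compound exposure preceding addition of TRH to 1 nM. The read-out was kinetic calcium-dye fluorescence, concentration-response from 15 doses in triplicate.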

[10] = biological target: Thyrotropin-releasing hormone receptor (Homo sapiens) (UniProt P34981); test: qHTS assay to identify small molecule agonists of the thyrotropin-releasing hormone receptor (TRHR) signaling pathway (AID 1346891; calls by dose curve;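 further: HEK293 cells expressing TRHR with calcium dye readout; series mostly up to about 58 µM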)
Summary of the method: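 Compounds were tested as agonists at 15 concentrations, in triplicate, on TRHR-Hek293 cells; calcium-sensitive dye fluorescence was recorded for 3 min following addition.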

[11] = Human pregnane X receptor (PXR) small molecule agonists, qHTS cell viability counter screen (AID 1346977); further: nearly all actives have a fitted effect of over 50% in size
Summary of the method: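 Viability counter screen: CellTiter-Fluor signal in PXR-Luc HepG2 cells, 24hr compound exposure, 37C, 5% CO2.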

[12] = Caspase-3/7 induction in CHO-K1 cells by small molecules, qHTS cell viability counter screen (AID 1346979); further: nearly all actives have a fitted effect of over 35% in size; further: potency means the concentration at half of the fitted maximal effect
Summary of the method: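 Viability readout by fluorescence (CellTiter-Fluor) on wild-type CHO-K1 cells exposed for 16hr at 37C and 5% CO2 to compounds delivered in DMSO; reagent incubated 1hr before reading.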

[13] = Caspase-3/7 induction in CHO-K1 cells by small molecules, qHTS assay (AID 1346980); further: nearly all actives have a fitted effect of over 15% in size
Summary of the method: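 Wild-type CHO-K1 cells exposed to compounds for 17hr at 37 C, 5% CO2. Caspase-3/7 activity then measured by Caspase-Glo 3/7 luminescence after 30min at room temperature.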

[14] = Caspase-3/7 induction in HepG2 cells by small molecules, qHTS cell viability counter screen (AID 1346981); further: series mostly up to about 92 µM; nearly all actives have a fitted effect of over 30% in size
Summary of the method: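 Multiplexed with the caspase-3/7 assay: HepG2 cells, 16 hr compound treatment, CellTiter-Fluor viability detection by fluorescence.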

[15] = biological target: Nuclear receptor subfamily 1 group I member 2 (Homo sapiens) (UniProt O75469); test: Human pregnane X receptor (PXR) small molecule agonists, qHTS assay (AID 1346982); further: nearly all actives have a fitted effect of over 35% in size; further: potency means the concentration at half of the fitted maximal effect
Nuclear receptor subfamily 1 group I member 2 (Homo sapiens), sequence (O75469 whole entry, looked up): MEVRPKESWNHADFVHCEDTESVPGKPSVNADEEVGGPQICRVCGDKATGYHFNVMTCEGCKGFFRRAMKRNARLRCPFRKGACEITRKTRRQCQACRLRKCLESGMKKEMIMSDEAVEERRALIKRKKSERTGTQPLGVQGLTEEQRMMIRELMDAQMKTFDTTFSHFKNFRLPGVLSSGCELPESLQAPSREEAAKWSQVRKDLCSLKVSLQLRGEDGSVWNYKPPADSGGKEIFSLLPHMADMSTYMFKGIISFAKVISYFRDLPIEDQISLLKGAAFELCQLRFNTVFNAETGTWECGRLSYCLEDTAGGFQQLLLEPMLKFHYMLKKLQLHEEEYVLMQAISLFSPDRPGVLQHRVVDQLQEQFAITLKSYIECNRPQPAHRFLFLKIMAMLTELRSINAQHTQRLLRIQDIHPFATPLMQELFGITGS
Summary of the method: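 We seeded PXR-Luc HepG2 cells in assay medium containing 5% charcoal-stripped FBS, added compounds 5 hr later, incubated 24 hr, and read luminescence with ONE-Glo reagent.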

[16] = biological target: Nuclear receptor subfamily 1 group I member 2 (Rattus norvegicus) (UniProt Q9R1A7); test: Rat pregnane X receptor (rPXR) activation by small molecules, qHTS assay (AID 1346983); conditions: rPXR luciferase reporter cells, One-Glo luminescence, 24 h; max activation: active compounds read high; further: nearly all actives have a fitted effect of over 20% in size
Nuclear receptor subfamily 1 group I member 2 (Rattus norvegicus), sequence (Q9R1A7 whole entry, looked up): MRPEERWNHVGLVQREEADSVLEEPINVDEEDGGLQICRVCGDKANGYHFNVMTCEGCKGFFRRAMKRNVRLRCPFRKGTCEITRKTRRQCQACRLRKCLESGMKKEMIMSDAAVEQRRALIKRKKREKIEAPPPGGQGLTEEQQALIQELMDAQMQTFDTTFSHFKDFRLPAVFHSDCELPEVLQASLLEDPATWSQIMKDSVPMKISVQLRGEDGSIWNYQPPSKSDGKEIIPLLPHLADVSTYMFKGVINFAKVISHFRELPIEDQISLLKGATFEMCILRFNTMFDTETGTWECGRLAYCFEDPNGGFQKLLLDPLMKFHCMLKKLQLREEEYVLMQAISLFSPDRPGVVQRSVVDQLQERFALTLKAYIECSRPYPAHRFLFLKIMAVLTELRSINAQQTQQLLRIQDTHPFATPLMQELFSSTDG
Summary of the method: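 Cell-based rPXR activation assay: rPXR cells, 2,000 per well, rested 5hr at 37 C, then exposed to compounds in DMSO for 24 hr at 37 C. Luciferase activity read by One-Glo luminescence after 30 min at room temperature.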

[17] = biological target: Nuclear receptor subfamily 1 group I member 2 (Homo sapiens) (UniProt O75469); test: CYP3A4 induction through human pregnane X receptor (PXR) by small molecules, qHTS assay (AID 1346984); further: nearly all actives have a fitted effect of over 40% in size
Summary of the method: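 qHTS, concentration-response format: HepG2 DPX-2 line, PXR/CYP3A4-luc. Exposure 24 h, 37C. Substrate Luciferin-IPA 3uM final, 3 h. Detection One-Glo, 30 min RT.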

[18] = biological target: Nuclear receptor subfamily 1 group I member 2 (Homo sapiens) (UniProt O75469); test: Human pregnane X receptor (PXR) activation by small molecules, qHTS assay (AID 1346985); further: nearly all actives have a fitted effect of over 40% in size
Summary of the method: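 DPX-2 cells (HepG2 co-transfected with a PXR response element and a CYP3A4-promoter luciferase construct) were seeded at 2,000 per well, rested 5 hr at 37C, then exposed to DMSO-dissolved compounds for 24 hr. Activation was read as luciferase luminescence.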

[19] = biological target: Acetylcholinesterase (Homo sapiens) (UniProt P22303); test: Acetylcholinesterase (AChE) small molecule antagonists: colormetric cell-based qHTS assay (AID 1347395; calls by dose curve; further: nearly all actives have a fitted effect of over 30% in size)
Acetylcholinesterase (Homo sapiens), sequence (P22303 whole entry, looked up): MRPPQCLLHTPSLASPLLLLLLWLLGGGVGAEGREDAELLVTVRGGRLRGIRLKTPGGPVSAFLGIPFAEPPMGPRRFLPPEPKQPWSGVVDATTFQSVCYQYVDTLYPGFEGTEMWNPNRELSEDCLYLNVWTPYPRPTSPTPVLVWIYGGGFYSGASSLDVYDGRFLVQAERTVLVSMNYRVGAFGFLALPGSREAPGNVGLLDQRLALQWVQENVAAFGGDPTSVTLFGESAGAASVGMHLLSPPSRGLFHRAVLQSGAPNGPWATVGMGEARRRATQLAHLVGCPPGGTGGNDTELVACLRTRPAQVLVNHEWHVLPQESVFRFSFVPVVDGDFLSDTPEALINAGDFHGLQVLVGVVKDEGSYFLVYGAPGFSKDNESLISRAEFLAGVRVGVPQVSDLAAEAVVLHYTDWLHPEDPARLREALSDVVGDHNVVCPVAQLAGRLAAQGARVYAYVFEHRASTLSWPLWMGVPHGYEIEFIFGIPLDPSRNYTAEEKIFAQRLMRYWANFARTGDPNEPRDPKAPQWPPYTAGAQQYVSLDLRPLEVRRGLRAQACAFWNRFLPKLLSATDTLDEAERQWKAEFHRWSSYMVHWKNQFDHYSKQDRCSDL
Summary of the method: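 Homogeneous whole-cell format. SH-SY5Y cells seeded overnight, dosed with compound (30 min, 37 C, 5% CO2), then given DTNB/acetylthiocholine cocktail for 90 min at 37 C; colorimetric signal.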

[20] = Caspase-3/7 induction in HepG2 cells by small molecules, qHTS assay (AID 1346978); further: nearly all actives have a fitted effect of over 15% in size
Summary of the method: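 Wild-type HepG2 cells, 2,000/well, settled 5 hr at 37 C and 5% CO2, then compound-treated for 17 hr; caspase-3/7 activity read by luminescent Caspase-Glo 3/7 after 30 min at room temperature.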
On the % scale 0 is the no-effect control and ±100 the full control effect.

COc1c2c(cc3c1OCO3)CCN(C)C2
inactive: Potency [1] | Potency [2] | Potency [3] | Potency [4] | Potency [5] | Potency [6] | Potency [7] | outcome [8] | Potency [9] | Potency [10] | Potency [11] | Potency [12] | Potency [13] | Potency [14] | Potency [15] | max activation [16] -1.49% | Potency [17] | Potency [18] | Potency [19]

Cc1cc2c3c(c1)C(c1ccccc1)=N[C@@H](NC(=O)c1ccncc1)C(=O)N3CC2
active: Potency [15] 13.7 µM
inactive: Potency [1] | Potency [2] | Potency [3] | Potency [4] | Potency [5] | Potency [6] | Potency [7] | outcome [8] | Potency [9] | Potency [10] | Potency [11] | Potency [20] | Potency [12] | Potency [13] | Potency [14] | Potency [19]

CSC(C)(C)/C=N/O
inactive: Potency [1] | Potency [2] | Potency [3] | Potency [4] | Potency [5] | Potency [6] | Potency [7] | outcome [8] | Potency [9] | Potency [10] | Potency [11] | Potency [20] | Potency [12] | Potency [13] | Potency [14] | Potency [15] | Potency [19]

ClCBr
inactive: Potency [1] | Potency [2] | Potency [3] | Potency [4] | Potency [5] | Potency [6] | Potency [7] | outcome [8] | Potency [9] | Potency [10] | Potency [20] | Potency [12] | Potency [14] | Potency [15] | Potency [19]

CSC(=O)c1c(C(F)F)nc(C(F)(F)F)c(C(=O)SC)c1CC(C)C
inactive: Potency [1] | Potency [2] | Potency [4] | Potency [5] | Potency [6] | Potency [7] | outcome [8] | Potency [9] | Potency [10] | Potency [20] | Potency [13] | Potency [14] | Potency [19]
active: Potency [3] 30.5 µM | Potency [15] 4.83 µM

ClC(Cl)C(Cl)(Cl)Cl
inactive: Potency [1] | Potency [2] | Potency [3] | Potency [4] | Potency [5] | Potency [6] | Potency [7] | outcome [8] | Potency [9] | Potency [10] | Potency [11] | Potency [20] | Potency [12] | Potency [13] | Potency [14] | Potency [15] | Potency [19]

Oc1ccc(Cl)c(Cl)c1
inactive: Potency [1] | Potency [2] | Potency [4] | Potency [5] | Potency [6] | Potency [7] | outcome [8] | Potency [9] | Potency [10] | Potency [11] | Potency [20] | Potency [13] | Potency [14] | Potency [19]
active: Potency [3] 26.9 µM | Potency [12] 67.5 µM | Potency [15] 60.2 µM

CC(=O)O.CC(=O)O.CC(=O)O.CC(=O)O.CC(=O)O.CC(=O)O.CC(=O)O.O.O.[Cr].[Cr].[Cr]
inactive: Potency [1] | Potency [2] | Potency [3] | Potency [4] | Potency [5] | Potency [7] | outcome [8] | Potency [11] | Potency [20] | Potency [12] | Potency [13] | Potency [14]
